SMILES strings stand for the structures. The whole screen tested about 3,400 compounds, of which about 840 (25%) were called active. Roughly 11% stayed inconclusive and do not appear here. Not all results are given here. Measured potencies and affinities stand elsewhere. A number with no mark means an inactive call.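 Rule for the calls: active = fitted half-maximal concentration of signal decrease at or below twice the sample's top tested concentration; inconclusive = flat curve between -70 and -30 percent, or poor fit; inactive = flat within 30 percent, signal rise, or potency above limit.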

The nature of this test: inhibitors of Toxoplasma growth in IFN-γ-primed HeLa – cell-based, ME49Luc, luciferase, 72 h, dose response (AID 1259418). Particulars: T. gondii ME49Luc in IFN-y HeLa, hits give low values, -100% = high-dose IFN-γ control wells; at 19.5 µM unless noted.
Consider `O=C(Cc1ccc(F)cc1)N1CCC2(CC1)Nc1cc(F)ccc1-n1cccc12`, for which the max activity is 16% [at 0.16 µM]. As to `O=C(NCc1ccccc1)Nc1ccc(-c2nc(-c3ccccc3)co2)cc1`, the max activity was 42.6%.

Turning to `Cc1cc(C2CCCN2C(=O)Cn2nc(C(F)(F)F)cc2C)no1` (configuration not stated), the max activity was 11.8% [at 2.6 µM]. To `CC(C)c1cc(C2CCCN2C(=O)Cn2nc(C(F)(F)F)c3c2CCCC3)no1` (configuration not stated) belongs 6.95% [at 0.16 µM]. As for `CCc1cc(C2CCCN2C(=O)Cn2nc(C(F)(F)F)c3c2CCCC3)on1` (configuration not stated), the max activity is 14.3% [at 0.16 µM]. Consider `CCCc1cc(C2CCCN2C(=O)Cn2nc(C(F)(F)F)cc2C)no1` (configuration not stated), for which the max activity is 9.64% [at 1.35 µM]. On to `CC(C)c1cc(C2CCCN2C(=O)Cn2nc(C(F)(F)F)c3c2CCCC3)on1` (configuration not stated), for which the max activity is 9.58% [at 2.6 µM]. For `Cc1cc(C2CCCN2C(=O)Cn2nc(C(F)(F)F)c3c2CCCC3)on1` (configuration not stated), the max activity was -9.58% [at 0.16 µM].

Turning to `COCCCNC(=O)Cn1c(=O)c(S(=O)(=O)c2ccccc2)cc2ccccc21`, the max activity is -8.44% [at 0.35 µM]. To `Cc1ccc(-c2nc3c(s2)CN(S(=O)(=O)c2ccc(Cl)cc2)CC3)cc1` belongs 6.55% [at 10 µM]; to `COc1cccc(CC(=O)N2CCC3(CC2)Nc2cc(OC)ccc2-n2cccc23)c1`, 12.8% [at 0.35 µM]; to `COc1ccc(CCNc2nc(SCc3cc(=O)n4cc(Cl)ccc4n3)nc3ccccc23)cc1OC`, 12.8%. To `Cc1ccc(Cn2c(CN3CCC(C(=O)NCc4cccnc4)CC3)cc3ccccc32)cc1` belongs 16.6% [at 2.6 µM]; to `CN1C[C@H]2CN(Cc3ccc4c(c3)OCO4)CCC[C@@]2(C(=O)O)C1`, 12.4%; to `COc1cccc(C(=O)N2CCC3(CC2)Nc2ccc(Cl)cc2-n2cccc23)c1`, 7.04% [at 10 µM].

For `Cc1cccc(OCC(=O)N2CCC(C(=O)NCCc3csc(-c4ccccc4)n3)CC2)c1`, the max activity was 9.91%.

Regarding `CCc1cnc(N2CCc3cc(C(=O)NCC4CC4)c(N(C)C)nc3CC2)nc1`, the max activity is -14.2% [at 2.6 µM]. For `CN(C)C(=O)c1cc2c(nc1NCC1CC1)CCN(Cc1ccccn1)CC2`, the max activity was 32.5%.

Consider `COc1ccc(C(=O)N2CCC3(CC2)Nc2ccc(Cl)cc2-n2cccc23)cc1OC`, for which the max activity was 9.68% [at 0.68 µM]. For the compound `O=C(Nc1ccc(-c2nc(-c3ccccc3)co2)cc1)C1CCCCC1`, the max activity is 11.6% [at 10 µM].

For `CCc1ccc(-c2noc(-c3nnn(Cc4nc(-c5ccccc5OC)oc4C)c3C)n2)cc1`, the max activity was 11.7% [at 1.35 µM]. With `Cc1cccc(OCC(=O)N2CCC[C@@H]2C(=O)NCCc2csc(-c3ccccc3)n2)c1`, the max activity was 9.84% [at 2.6 µM].

`O=C(Cc1cccnc1)N1CC(=O)N2[C@@H](CO)[C@H](c3ccc(C#CC4CCCCC4)cc3)[C@@H]2C1`: the max activity was 14.3% [at 10 µM].

For the compound `COCC(=O)N1CC(=O)N2[C@H](CO)[C@H](c3ccc(C#CC4CC4)cc3)[C@@H]2C1`, the max activity was 43.4%.

As to `COCC(=O)N1CC(=O)N2[C@H](CO)[C@@H](c3ccc(C#CC4CC4)cc3)[C@@H]2C1`, the max activity is 39.9%. Turning to `Cc1ccc(-c2noc(-c3nnn(Cc4nc(-c5ccccc5)oc4C)c3C)n2)cc1C`, the max activity was 6.16%. On to `O=C(Cc1cccs1)N1CCC2(CC1)Nc1cc(F)ccc1-n1cccc12`, for which the max activity was 7.4% [at 2.6 µM]. With `Cc1cccc(S(=O)(=O)N2CCC(C(=O)NCCc3csc(C)n3)CC2)c1`, the max activity was -8.91%. To `COc1ccccc1-c1nc(Cn2nnc(-c3nc(-c4cccc(OC)c4OC)no3)c2C)c(C)o1` belongs -11.2%. Turning to `Cc1ccc(-c2noc(-c3nnn(Cc4nc(-c5ccccc5)oc4C)c3C)n2)cc1`, the max activity is 8.04%. To `O=C(Nc1ccc(-c2nc(-c3ccccc3)co2)cc1)Nc1ccc(F)c(Cl)c1` belongs 15.9%. Consider `CC(C)CNC(=O)C1Cn2ccnc2C2(CCN(c3ncccn3)CC2)O1` (configuration not stated), for which the max activity was 47.8%.

For `Cc1cccc(-c2nc(Cn3nnc(-c4nc(-c5cccc(Br)c5)no4)c3C)c(C)o2)c1`, the max activity was 7% [at 0.68 µM]. As for `CC(C)c1ccc(S(=O)(=O)N2CCC3(CC2)NCCN=C3NCc2ccc(F)cc2)cc1`, the max activity is -13.4% [at 10 µM]. Regarding `COCCNC1=NCCNC12CCN(S(=O)(=O)c1ccc(C(C)C)cc1)CC2`, the max activity is -6.8% [at 1.35 µM]. `COc1ccccc1CCC(=O)Nc1ccc2c(c1)CCC(=O)N2C`: the max activity was -10.7% [at 0.16 µM]. Turning to `O=C1CCc2cc(NC(=O)c3cncc(Br)c3)ccc2N1`, the max activity is 4.53% [at 0.68 µM]. As to `Cc1cccc(NC(=O)Nc2ccc(-c3nc(-c4cc(C)ccc4C)co3)cc2)c1`, the max activity is 6.67%. The result for `CC(C)CC#Cc1ccc([C@@H]2[C@H]3CN(C(=O)Nc4cc(F)ccc4F)CC(=O)N3[C@H]2CO)cc1` reads 2.95% [at 0.16 µM]; that for `Cc1oc(-c2ccccc2)nc1Cn1nnc(-c2nc(-c3cccc(C(F)(F)F)c3)no2)c1C`, -10.4% [at 0.35 µM]; that for `CCC(C(=O)N1CCC2(CC1)Nc1cc(OC)ccc1-n1cccc12)c1ccccc1` (configuration not stated), 9.09% [at 0.35 µM]. Regarding `O=C(CC1N=C2c3ccccc3N=C(SCc3cccc(F)c3)N2C1=O)NCc1ccc(F)cc1` (configuration not stated), the max activity was 31.4% [at 2.6 µM]. For the compound `N#CCSC1=Nc2ccccc2C2=NC(CCC(=O)NCCc3ccccc3)C(=O)N12` (configuration not stated), the max activity is 23.8% [at 0.16 µM]. Turning to `COc1ccccc1CNC(=O)CCC1N=C2c3ccccc3N=C(SCc3ccc(C)cc3)N2C1=O` (configuration not stated), the max activity is 16.9% [at 0.16 µM]. On to `O=C(CCC1N=C2c3ccccc3N=C(SCc3cccc(F)c3)N2C1=O)NCCc1ccccc1` (configuration not stated), for which the max activity was 28.7%. Take `O=C(CC1N=C2c3ccccc3N=C(SCc3ccc(F)cc3)N2C1=O)NCc1ccccc1` (configuration not stated): the max activity was 12.9% [at 10 µM]. Take `CCOC(=O)CSC1=Nc2ccccc2C2=NC(CCC(=O)NCCc3ccccc3)C(=O)N12` (configuration not stated): the max activity is 12.5%.

The values above are taken from PubChem BioAssay AID1259418 (Broad Institute, 2018).
